Assay outcomes from PubChem BioAssay.
D2 ag-1: human D2 receptor agonism in beta-arrestin assay; P14416; DiscoveRx PathHunter D2 beta-arrestin, luminescence, 90 min; 100% = 57 uM dopamine signal; activation, % (test concentration not listed); hit rate 0.084% among 360,000; in the data active = activation above about 40%; inconclusive = between about 15% and that limit
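Agonist mode: compounds alone added to overnight-plated D2 PathHunter cells for 90 min at 37 C, with 57 uM final dopamine (EC100) defining full response. Beta-arrestin recruitment detected by chemiluminescent reagent, read after 1 h at ambient temperature.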
D2 PAM-1: D2 dopamine receptor (human) potentiation | HEK293 T-REx D2, calcium flux, EC20 dopamine potentiation | potentiation, % at 10 µM | hit rate 0.34% among 340,000 | AID 485347;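 active = potentiation over 3 SD above the plate norm, cut at about 30% in these data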; also: 0% is about no effect
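Using a no-wash calcium dye in inducible, force-coupled HEK293 Trex cells expressing D2, we tracked fluorescence each second for 180 s after compound, then for 180 s after EC20 dopamine to detect augmented signalling.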
D2 ag-2: agonists of human D2 dopamine receptor; activation, % at 2 µM; AID 485358; hit rate 0.53% among 340,000; HEK293 T-REx D2 cells, calcium flux agonist mode; P14416;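 active = activation over 3 SD above normal in the single-dose calcium agonist read, cut at about 30% in these data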; also: 0% is about no effect
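Calcium-flux readout, 1 cycle/sec over 180 s following compound pin transfer, in inducible HEK293 Trex D2 cells (force-coupled); dopamine controls included. Positive calcium responses during this window marked compounds as potential agonists.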
Anesthetic bind: binds horse apoferritin like a general anesthetic; P02791; apoferritin/1-aminoanthracene competitive binding, fluorescence; Potency, µM (doses to about 77.5 µM), inactives show at the top dose activity change, negative = displacement, hits mostly inhibitors; hit rate 0.074% among 350,000; AID 485281; active = well fitted inhibition curve with a large enough effect; inconclusive = small, poorly fitted or top-dose-only effect; inactive = no such curve, though single readings can be large or run the other way; also: potency is read from the fitted curve at half-maximal effect; % is scaled to controls: 0 for no effect and ±100 for the full control effect; nearly all actives have a fitted effect of over 20% in size
Target sequence (P02791 2-175 limits assumed): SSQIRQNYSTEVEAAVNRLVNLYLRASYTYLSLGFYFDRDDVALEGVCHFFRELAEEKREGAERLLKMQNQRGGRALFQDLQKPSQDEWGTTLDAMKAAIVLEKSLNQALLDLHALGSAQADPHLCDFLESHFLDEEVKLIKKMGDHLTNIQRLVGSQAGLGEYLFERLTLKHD
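Concentration-response curves derived by four-parameter Hill fitting of normalized fluorescence, where compounds displaced 1-AMA from 10 uM horse apoferritin following a brief 10 min room-temperature incubation; propofol titration acted as positive control.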
D2 antagonist: antagonizes the human D2 dopamine receptor; HEK293 TREx D2 cells, calcium flux, dopamine EC80; inhibition, % at 10 µM; hit rate 2% among 340,000; in the data active = inhibition above about 30%; inactive = below that, where a call was filed; also: 0% is about no effect
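Cells plated overnight at 30 C with tetracycline; no-wash calcium dye, 30–90 min RT; 10 s baseline; compound pinned; 180 s read; EC80 dopamine added; another 180 s read.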
D2 PAM-2: positive allosteric modulators of human D2 dopamine receptor; P14416; DiscoveRx D2 beta-arrestin cells, luminescence, 90 min; 100% = 57 uM dopamine signal; potentiation, % (concentration not given with the values); hit rate 0.23% among 360,000; in the data active = potentiation above about 50%; inconclusive = mostly about 30% to 49%
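PathHunter D2 cells, attached overnight at 37 deg C, received compound in DMSO plus dopamine at EC20 (50 nM final) for 90 min at 37 deg C. Beta-arrestin recruitment was read as luminescence after 1 h with detection reagent at ambient temperature.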
An asterisk follows results filed as active; u = inconclusive; x = not tested or not shown. The list is not random: actives were taken first. Their share in the collection is about 2.5%.

SMILES	D2 ag-1	D2 PAM-1	D2 ag-2	Anesthetic bind	D2 antagonist	D2 PAM-2
CC(C)CCN1CCN(Cc2cccs2)CC1CCO (stereo unspecified)	1	-20	14	-6%	31*	-18
O=C(CN1CCCC1)Nc1cc(C(F)(F)F)ccc1Cl	-6	-20	-2	-7%	82*	-13
COc1ccc(-c2nn(-c3ccccc3)cc2C(=O)N(C)C)cc1	-2	-9	-1	-7%	8	-11
COCc1cc(=O)n2[nH]c(SCc3ccccc3)nc2n1	-4	2	-1	0%	5	-20
CCOC(=O)C1=C(C)N(CCCCCC(=O)O)C(=O)NC1c1cccc([N+](=O)[O-])c1 (stereo unspecified)	0	6	0	-8%	2	-25
CC(=O)N1C(C)(C)CC(=NOC(=O)c2ccc(C)cc2)CC1(C)C	u	-2	0	-3%	-20	67*
O=c1c2cc(N3CCOCC3)ccc2[nH]c(=S)n1CCN1CCCC1	-2	-6	0	49%	6	-12
C[C@H](N)c1nnc(SCC(=O)c2ccc(Cl)cc2)o1	1	8	2	-12%	40*	10
COc1ccc(C(=O)NCC(=O)N/N=C/c2c(C)[nH]c3ccccc23)cc1OC	-2	-19	-1	9%	-25	-13
O=C(Nc1ccc(OC(F)(F)F)cc1)C1CC(=O)N(Cc2ccco2)C1 (stereo unspecified)	-5	0	-2	x	47*	6
O=C(O)/C=C/C(=O)NCCC(c1ccccc1)c1ccccc1	-1	10	-1	31%	-2	-3
CCOc1cc2[nH]c(=O)n(CCC(=O)NCCc3ccc(OC)c(OC)c3)c(=O)c2cc1OCC	-1	35*	0	20%	-3	7
O=c1c2ccccc2nc2n1CC/C2=C/N1CCN(c2cccc(C(F)(F)F)c2)CC1	1	-12	0	u	48*	-19
Cc1ccc(Nc2cc(-c3ccccc3)nc3ncnn23)cc1	-3	-1	0	-2%	33*	-8
Cc1ccc(S(=O)(=O)CCC(=O)OCC(=O)N2c3ccccc3NC(=O)C2(C)C)cc1	-3	6	0	x	90*	-15
Cc1cccc(NC(=O)c2cccc(NC(=O)c3ccco3)c2)c1	0	x	x	x	x	-2
Cc1ccc(Cl)cc1Nc1nn2c(=O)c3ccc(C(=O)Nc4ccc(F)cc4)cc3nc2s1	x	12	-1	-10%	x	x
O=C(CCN1CCN(S(=O)(=O)c2ccc(Cl)cc2)CC1)Nc1ccc(F)cc1	-1	11	x	-18%	x	-8
Cc1ccccc1CC(=O)N1CCN(C(=O)c2ccco2)CC1	-2	6	0	-4%	6	-10
COc1ccc(Br)cc1CNC(=O)c1cc2ccccn2n1	x	0	0	-20%	x	x
CCN(CC)CCNC(=O)c1cc2cc(Br)ccc2s1	0	-5	-1	-13%	50*	-15
Cc1ccc(-n2ncc3c(=O)n(CC(N)=O)cnc32)cc1	3	6	1	-5%	-2	u
CCC(=O)c1ccc(OCC(O)CN(C)C2CCCCC2)cc1 (stereo unspecified)	1	x	0	2%	4	-7
Cc1cccc(N2CCN(Cc3nc(-c4ccccc4Cl)oc3C)CC2)n1	3	-5	2	-11%	40*	-7
CN(c1ccc(C(=O)Nc2ccc3c(c2)OCO3)cc1)S(C)(=O)=O	-4	-3	0	-6%	0	-13
O=C1CC(c2ccc(OCCCCCOc3ccc(C4CC(=O)NC4=O)cc3)cc2)C(=O)N1 (stereo unspecified)	9	5	0	u	37*	8
CCCCN(CC)S(=O)(=O)c1ccc(C(=O)N=c2sc3cc(NC(C)=O)ccc3n2C)cc1	-3	5	1	57%	-6	5
O=C(NCCc1ccccc1)c1ccc(-c2ccccc2C(F)(F)F)o1	0	-19	-1	2%	-8	-17
C=CCn1c(-c2c(C)nc3cc(C)ccn23)n[nH]c1=S	-4	-1	1	1%	36*	-9
